# Test results reported in ChEMBL document CHEMBL4513216, “Probing the Open Global Health Chemical Diversity Library for Multistage-Active Starting Points for Next-Generation Antimalarials” (ACS Infect Dis, 2020).
# About 2,700 (4%) of roughly 68,000 compounds showed an effect of 50% or more. The list comes from a sample in which strong results are over-represented; it also holds similar structures and randomly drawn compounds.
# Tested on: Plasmodium berghei
# Test: Screen against P. berghei liver stage (PbLuc), transformed with Luciferase, at 2uM
# Assay type: functional, HepG2
# Settings: tested at 2 uM
row,Structure (SMILES),INHIBITION [%]
1,CN(C)CCCC(=O)NC1CC(C)(C)Cc2nc(C(C)(C)C)ncc21 (stereo not drawn),35.56
2,CCOc1ncccc1CNCc1c(C)nn(C)c1N(C)C,47.87
3,Cn1c(CN2CCC(OCc3cccnc3)CC2)cc2ccccc21,29.36
4,COc1cccc(CN(C)Cc2cc(C#N)ccc2F)c1OC,56.49
5,CC(C)n1cnnc1CNC(=O)CCCOc1ccccc1F,18.74
6,CC1CCN(c2ccc(=O)n(CC(=O)N(C)Cc3ccccc3)n2)CC1,-7.56
7,Cc1ccc(C(=O)N2CCC3(CC2)CCN(Cc2ccccn2)C3=O)o1,2.5
8,Cc1c(C(C)NC2CCN(C(C)C)CC2)cnn1-c1ccc(F)cc1F (stereo not drawn),14.82
9,COc1ccc(C(=O)NS(=O)(=O)c2cncc(Br)c2)cc1,53.12
10,O=C(c1cn(-c2ccccc2)nn1)N1CCCC(n2cccn2)C1 (stereo not drawn),-3.05
11,Cc1nn(C)c(N2CCOCC2)c1CNCC1CCN(C2CC2)C1 (stereo not drawn),59.03
12,O=S(=O)(c1ccc(F)cc1)N1CC[C@H]2[C@H]1CCN2c1ncccn1,31.96
13,CCC(=O)N1CCC2(CC1)CNC(=O)c1cc(C)ccc1O2,61.99
14,CCCc1n[nH]c(=O)n1Cc1ccc(OC)cc1,-13.14
15,CC(C)c1nc(CN2CCCC2Cn2cccn2)no1 (stereo not drawn),-97.56
16,Cc1nn(C)cc1-c1cc(C(F)(F)F)c2c(C)nn(CC(=O)O)c2n1,15.91
17,CCc1ncc2c(n1)CN(Cc1nnc(C(C)C)o1)CC2,46.76
18,CCOc1ccc(C(=O)N2CCCC2c2cnn(C)c2)cn1 (stereo not drawn),-1.02
19,O=C(NCCc1cc(N2CCOCC2)nc(NC2CC2)n1)C1CC1,38.45
20,Cc1nc(C2CCCN(C(=O)c3ccc(Cl)cn3)C2)no1 (stereo not drawn),-29.54
21,Cc1nnc(CN(Cc2ccc(Cl)c(Cl)c2)C(C)C)o1,55.36
22,CS(=O)(=O)NCCNc1ncnc2cccc(F)c12,17.73
23,COCc1cccc(NC(=O)NCCCN(C)S(C)(=O)=O)c1,30.98

row,Structure (SMILES),INHIBITION [%]
1,O=C1CCN(C(=O)C2(c3ccc(F)cc3)CCCC2)CCN1,37.18
2,CO[C@@H]1CC[C@H]2[C@H]1OCCN2Cc1ccc(F)cc1,19.53
3,c1cncc(COCC2CN(Cc3ccncc3)Cc3ccnn3C2)c1 (stereo not drawn),-34.65
4,O=C(c1ccncc1)N1CCCC1C1CCN(Cc2ccccc2)CC1 (stereo not drawn),45.82
5,COc1ccc(CN2CC[C@H]3O[C@@H](C(=O)NCC4CC4)CC[C@H]32)cc1,44.4
6,CN(Cc1nc(Cc2ccccc2F)no1)CC1Cc2ccccc2O1 (stereo not drawn),60.9
7,CN1CC(C(=O)NCCc2ccc(F)c(Br)c2)CC1=O (stereo not drawn),-5.13
8,Cc1nc(CN2CCN(c3nc4c(s3)c(C)nn4C)CC2)cs1,36.88
9,O=C(c1ccc(-c2nc[nH]n2)cc1)N1CC[C@H](CO)[C@@H](O)C1,-94.13
10,Cc1cccc(-c2nc(C)nn2CC(=O)NC2CCCC2)c1,25.74
11,CCc1cc(CN(C)C(=O)c2cnc3c(c2)nc(N)n3CC)on1,6.85
12,Cc1nc(C2(O)CCCNCC2)sc1CCOc1ccc(Cl)cc1 (stereo not drawn),25.23
13,CNC(=O)CC1CC2(CCN(c3ncccn3)CC2)c2ccccc21 (stereo not drawn),2.87
14,O=C(O)c1cccc(C2CCCN(S(=O)(=O)C3CC3)C2)c1 (stereo not drawn),47.68
15,CCc1nc(NC(=O)NCCc2cscn2)nn1C,1.88
16,Cc1nc(N2CCOCC2)nc2c1CCN(C(=O)C1CCCCC1)CC2,36.99
17,Cc1ncsc1CN1CCn2c(COCC3CC3)cnc2C1C (stereo not drawn),-21.27
18,O=C(Nc1ccccc1)N1CCn2nnc(COc3cccnc3)c2C1,11.72
19,O=C(NC[C@H]1OC[C@@H](NCc2ccccc2F)[C@@H]1O)c1ccc(F)cc1,-13.88
20,c1cnc(N2CC3(CCN(C4CCOCC4)CC3)c3ccccc32)nc1,-23.45
21,COCCC1COC2(CCN(C(=O)c3ccsc3)CC2)C1 (stereo not drawn),56.71
22,CN(C)C(=O)c1cn[nH]c1C1(C)CCN(c2ncccn2)CC1,-16.2
23,Cc1csc(C2CCCN(C(=O)c3cccc4c3OCO4)C2)n1 (stereo not drawn),57.11

row,Structure (SMILES),INHIBITION [%]
1,CC(c1ccncc1)n1cc2nc(N(C)C)[nH]cc-2c1=O (stereo not drawn),20.82
2,CCc1nnc(SCC(=O)N2CCc3[nH]nc(C4CCC4)c3C2)o1,66.4
3,Cc1cc(O)ccc1-c1cc(-c2cnn(C)c2C2CC2)c(C#N)c(N)n1,7.06
4,Cc1ccc(CN2CCc3ncnc(-c4ccncc4)c3CC2)o1,76.36
5,Cc1nc2[nH]cnc(NCCN3CCOCC3)c-2n1,-7.81
6,CCOCCCC(=O)Nc1cccnc1-n1ccnc1C,-12.09
7,O=C(NCC1CCOC1)c1csc(Cc2ccccc2)n1 (stereo not drawn),28.14
8,CC(C)CN1CC2(CCN(C(=O)c3nc4ncccn4n3)CC2)CC1=O,-47.52
9,CN(C)c1ncccc1CNC(=O)NCC(c1cccs1)N(C)C (stereo not drawn),31.55
10,CCn1cc(C(=O)N2CCOC(c3nc(-c4cccs4)no3)C2)cn1 (stereo not drawn),-36.52
11,Cn1cccc1C(=O)NC(C)(C(N)=O)c1cccc(C(F)(F)F)c1 (stereo not drawn),-23.95
12,Cn1ccnc1-c1cnn(CC(=O)Nc2ccnn2C)c1,35.13
13,CN1CCCN(C(=O)c2ccnn2-c2ccc3ccccn23)CC1,-25.2
14,CCc1nsc(N2CCCN(C(=O)c3ccc(CC)o3)CC2)n1,-2.93
15,CCC1c2ccsc2CCN1C(=O)NCc1cccnc1OC (stereo not drawn),66.27
16,CSCC(=O)N(C)Cc1cnn(-c2ccc(F)cc2)c1,-9.65
17,CN1CCc2c(C#N)c(NCCCO)n3cnnc3c2C1,-9.74
18,O=C(c1ccccc1-c1nc[nH]n1)N1CCOC(C(F)(F)F)C1 (stereo not drawn),-99.7
19,CC(C#N)NS(=O)(=O)c1cccc(C(C)C)c1 (stereo not drawn),69.67
20,CC(C)N(C)CCC(=O)N1CCCC(c2ccc(C(=O)O)cc2)C1 (stereo not drawn),-1.98
21,CC(=O)c1cccc(NC(=O)Cn2cnc(-c3cccs3)cc2=O)c1,50.7
22,Cc1ccc2nc(C3CCN(CC4CC4)CC3)nn2c1,28.95
